{
  "source": "PubChem BioAssay AID434970",
  "about": "(Sanford-Burnham Center for Chemical Genomics, 2010)",
  "note": "About 310 (2.8%) of roughly 11,000 compounds were called active. No stated cut-off is given here; in the data, active means activity change below about -85%; inactive means the rest. The sample as a whole holds a higher share of actives than the screen did.",
  "data": [
    {"system": "intestinal alkaline phosphatase [Mus musculus]", "experiment": "activators of mouse IAP, confirmation, biochemical, luminescence, single concentration (AID 434970)", "details": "purified mouse IAP, CDP-Star luminescence, 30 min, at 10 µM; activation factor: measured here: IAP activation factor, stronger effect = higher value; activity change, negative = activation: stronger effect = lower value", "values": [
      {"smiles": "O=C(Nc1ccccc1)NC1CC2CCC(C1)N2Cc1nnnn1Cc1ccc2c(c1)OCO2", "note": "(stereo unspecified)", "activation factor": 2.23, "activity change, negative = activation": "-123% (active)"},
      {"smiles": "Cc1ccc(C(=O)NC(Cc2ccc(C(C)(C)C)cc2)C(=O)O)cc1", "note": "(stereo unspecified)", "activation factor": 1.03, "activity change, negative = activation": "-3.5% (inactive)"},
      {"smiles": "CSc1ccccc1NC(=O)Nc1ccc(F)c(Cl)c1", "activation factor": 1.83, "activity change, negative = activation": "-83.2% (inactive)"},
      {"smiles": "Cc1cc(NCCCn2ccnc2)n2c(nc3ccccc32)c1C#N", "activation factor": 1.02, "activity change, negative = activation": "-2.25% (inactive)"},
      {"smiles": "O=C(Nc1ccc(F)cc1F)Nc1csc2ccccc12", "activation factor": 1.77, "activity change, negative = activation": "-77.3% (inactive)"},
      {"smiles": "Cc1ccc(SCC(=O)Nc2ccc(N3CCN(C)CC3)c(F)c2)c(C)c1", "activation factor": 1.13, "activity change, negative = activation": "-13% (inactive)"},
      {"smiles": "CCOc1ccccc1C1N(c2ccc(F)cc2)C(=O)C2CCCN21", "note": "(stereo unspecified)", "activation factor": 0.988, "activity change, negative = activation": "1.2% (inactive)"},
      {"smiles": "Cc1ccc(NC(=O)C2CCN(C(=O)NC3CCCCC3)CC2)c(C)c1", "activation factor": 1.02, "activity change, negative = activation": "-1.95% (inactive)"},
      {"smiles": "Cc1nc(SCN2C(=O)c3ccccc3C2=O)n[nH]1", "activation factor": 0.945, "activity change, negative = activation": "5.55% (inactive)"},
      {"smiles": "CCCC1(C(=O)OCC)NC(c2cc(OC)c(OC)c(OC)c2)C2C(=O)N(CC)C(=O)C21", "note": "(stereo unspecified)", "activation factor": 0.957, "activity change, negative = activation": "4.35% (inactive)"},
      {"smiles": "Cc1ccc(NC(=O)C2CC(=O)Nc3nc4ccccc4n32)c(C)c1", "note": "(stereo unspecified)", "activation factor": 2.57, "activity change, negative = activation": "-157% (active)"},
      {"smiles": "O=C(CN1N=C(C(F)(F)F)CC1(O)c1ccc([N+](=O)[O-])cc1)c1ccccc1", "note": "(stereo unspecified)", "activation factor": 1.07, "activity change, negative = activation": "-7.45% (inactive)"},
      {"smiles": "O=C(Nc1ccc(F)c(Cl)c1)C1CC(=O)n2c(nc3ccccc32)N1", "note": "(stereo unspecified)", "activation factor": 2.42, "activity change, negative = activation": "-142% (active)"},
      {"smiles": "COc1ccc(-c2noc(CCC(=O)N3CCN(c4ccc(F)cc4)CC3)n2)cc1", "activation factor": 1.1, "activity change, negative = activation": "-10.3% (inactive)"},
      {"smiles": "O=C(NN1C(=O)CSC1=S)C(=O)NN1C(=O)CSC1=S", "activation factor": 0.0825, "activity change, negative = activation": "91.8% (inactive)"},
      {"smiles": "O=C(CNC1CCCCCC1)Nc1ccccc1N1CCCCC1", "activation factor": 1.04, "activity change, negative = activation": "-3.7% (inactive)"},
      {"smiles": "NC1=NC2(CCCCC2)N(c2ccc(F)cc2)C(N)=N1", "activation factor": 0.95, "activity change, negative = activation": "4.95% (inactive)"},
      {"smiles": "C#CCOCCOCCOCCNc1nc(N2CCN(C(=O)CCCCCCCCCCNC(=O)[C@H](CO)n3cc(CCCSC)nn3)CC2)nc(N2CCN(C(=O)CCCCCCCCCCNC(=O)[C@H](CCCN=C(N)N)n3cc(C[C@@H](C)CC)nn3)CC2)n1", "activation factor": 5.98, "activity change, negative = activation": "-498% (active)"},
      {"smiles": "CSc1cccc(NC(=O)C2CCN(S(=O)(=O)c3ccc(F)cc3)CC2)c1", "activation factor": 1.98, "activity change, negative = activation": "-97.7% (active)"},
      {"smiles": "COc1cc(-c2nnc3n2N=C(c2ccccc2)CS3)cc(OC)c1OC", "activation factor": 0.996, "activity change, negative = activation": "0.4% (inactive)"},
      {"smiles": "Cn1c(C(=O)NCc2ccccc2)cc2oc3ccccc3c21", "activation factor": 1.14, "activity change, negative = activation": "-14.4% (inactive)"},
      {"smiles": "COc1ccc(CN2C3CCCC2CC(NC(=O)Nc2ccccc2)C3)cc1", "note": "(stereo unspecified)", "activation factor": 4.65, "activity change, negative = activation": "-365% (active)"},
      {"smiles": "CN(C(=O)C1CCOC1)c1nnc(-c2ccncc2)s1", "note": "(stereo unspecified)", "activation factor": 0.913, "activity change, negative = activation": "8.65% (inactive)"},
      {"smiles": "CC(=O)Nc1ccc(C(=O)OCC(=O)NC(=O)NC2CCCCC2)cc1", "activation factor": 0.997, "activity change, negative = activation": "0.3% (inactive)"},
      {"smiles": "COc1ccc(N2CCN(CCCNC(=O)Nc3ccccc3)CC2)cc1", "activation factor": 1.16, "activity change, negative = activation": "-16.2% (inactive)"},
      {"smiles": "Cc1ccc(C)c(N(C(=O)CCC(=O)Nc2cc(C)on2)C(C(=O)NC2CCCC2)c2ccco2)c1", "note": "(stereo unspecified)", "activation factor": 0.998, "activity change, negative = activation": "0.2% (inactive)"},
      {"smiles": "O=C(Nc1cc(Cl)cc(Cl)c1)C1CCC(=O)N1Cc1ccccc1Cl", "note": "(stereo unspecified)", "activation factor": 1.71, "activity change, negative = activation": "-70.5% (inactive)"},
      {"smiles": "COc1ccc(NC(=O)Nc2ccc3c(c2)C(=O)N([C@H](C)CO)C[C@H](C)[C@@H](CN(C)C(=O)Nc2ccccc2)O3)cc1", "activation factor": 1.59, "activity change, negative = activation": "-59.5% (inactive)"},
      {"smiles": "CCOC(=O)c1c(C)[nH]c(C)c1C(=O)CSc1nnc(-c2ccco2)n1Cc1ccccc1", "activation factor": 1.03, "activity change, negative = activation": "-3.25% (inactive)"},
      {"smiles": "O=C(NCc1ccc2c(c1)CCO2)Nc1cccc(C(F)(F)F)c1", "activation factor": 2.44, "activity change, negative = activation": "-144% (active)"},
      {"smiles": "O=C1CN=C(Nc2ccccc2Cl)N1Cc1ccc2c(c1)OCO2", "activation factor": 1.07, "activity change, negative = activation": "-7.1% (inactive)"},
      {"smiles": "COC(=O)C[C@H](NC(=O)Cn1cnc2c(NCc3ccccc3)ncnc21)C(=O)OC", "activation factor": 0.97, "activity change, negative = activation": "2.95% (inactive)"},
      {"smiles": "COc1cccc(NS(=O)(=O)Cc2ccccc2)c1", "activation factor": 0.904, "activity change, negative = activation": "9.6% (inactive)"},
      {"smiles": "O=C(Nc1cccc(F)c1)N1CCN(C/C=C/c2ccccc2)CC1", "activation factor": 0.988, "activity change, negative = activation": "1.15% (inactive)"},
      {"smiles": "O=C1CN(c2ccccc2F)C(=O)CN1c1ccccc1F", "activation factor": 1.01, "activity change, negative = activation": "-1.1% (inactive)"},
      {"smiles": "C#CCOCCOCCOCCNc1nc(N2CCN(C(=O)CCCCCCCCCCNC(=O)[C@@H](CCSC)n3cc(CCO)nn3)CC2)nc(N2CCN(C(=O)CCCCCCCCCCNC(=O)[C@H]([C@@H](C)CC)n3cc(CCCCN=C(N)N)nn3)CC2)n1", "activation factor": 22.1, "activity change, negative = activation": "-2110% (active)"},
      {"smiles": "FC(F)Oc1ccc(NC(=S)NCc2ccccc2)cc1Cl", "activation factor": 1.34, "activity change, negative = activation": "-34.3% (inactive)"},
      {"smiles": "Cc1cccc(NC(=O)CC2NC3CCCCC3NC2=O)c1", "note": "(stereo unspecified)", "activation factor": 0.974, "activity change, negative = activation": "2.55% (inactive)"},
      {"smiles": "CCc1ccccc1NC1=NCC(=O)N1Cc1ccccc1", "activation factor": 1, "activity change, negative = activation": "-0.1% (inactive)"},
      {"smiles": "COc1cccc(NC(=O)Nc2ccc3c(c2)N(C)C(=O)CS3)c1", "activation factor": 0.986, "activity change, negative = activation": "1.5% (inactive)"},
      {"smiles": "CCCn1c(Cc2ccccc2)nnc1SCC(=O)N1CCOCC1", "activation factor": 0.955, "activity change, negative = activation": "4.5% (inactive)"},
      {"smiles": "Cc1onc(-c2ccccc2Cl)c1C(=O)OCC(=O)N1CCCc2ccccc21", "activation factor": 1.02, "activity change, negative = activation": "-2.05% (inactive)"},
      {"smiles": "CC(CNC(=S)Nc1cc(F)cc(F)c1)CSc1ccc(Cl)cc1", "note": "(stereo unspecified)", "activation factor": 1.3, "activity change, negative = activation": "-29.9% (inactive)"}
    ]}
  ]
}
